31 compounds from PubChem BioAssay (NCATS) can be followed below.

SMILES strings stand for the structures. Values joined by “and” are separate entries in the source; they are usually repeats but may differ in a detail not shown here. Equal entries are not always repeated. Results filed as inconclusive are left out. Active and inactive are the calls of the source. The call rests on the fitted dose curve; in most records, active means well fitted inhibition curve with a large enough effect; inconclusive means small, poorly fitted or top-dose-only effect; inactive means flat fitted curve, though single readings scatter.

One assay relates to W2. The experiment in a line: qHTS profiling for inhibitors of Plasmodium falciparum proliferation (AID 504749). As to conditions: P. falciparum in erythrocytes, SYBR Green DNA, 72 h; series mostly up to 28.7 µM. Put shortly: (§1)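 Readout was DNA-dye fluorescence from lysed cultures, ex 485/em 535 nm. Parasitized red cells had grown 72 h with compound; data scaled between 0.29 uM artemisinin and DMSO wells and corrected using vehicle-only plates.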
A general note: Quantitative high-throughput screening tests each substance at several concentrations.

The subject of another assay is CRL-7250. The experiment in a line: Cytotoxic Profiling of Annotated Libraries Using Quantitative High-Throughput Screening (AID 1296008). On max response: on the % scale 0 is the no-effect control and ±100 the full control effect. Conditions: Five cell lines viability, CellTiter-Glo ATP luminescence, 48-72 h; max response: hits give low values. Put shortly:
(§2)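 Cells exposed to compounds for 48 or 72 hr at 37 degrees Celsius. Viability read as ATP-coupled luminescence with CellTiter-Glo after 10 min at room temperature.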
(Cellular ATP, detected with luciferase, serves as a proxy for viable cell number.)

For a further assay, the system named is HEK293. The description is as above. As to conditions: Five cell lines viability, CellTiter-Glo ATP luminescence, 48-72 h; max response: hits give low values. Put shortly:
as §2

A further assay relates to HaCat. The assay is described as above. As to conditions: Five cell lines viability, CellTiter-Glo ATP luminescence, 48-72 h; max response: hits give low values. The method, boiled down:
as §2

For a further assay, the system named is PC49. The experiment in a line: qHTS profiling for inhibitors of Plasmodium falciparum proliferation (AID 504749). As to conditions: P. falciparum in erythrocytes, SYBR Green DNA, 72 h; series mostly up to 28.7 µM. Put shortly: as §1
The next assay relates to TAB109. Described as above. As to conditions: P. falciparum in erythrocytes, SYBR Green DNA, 72 h; series mostly up to 28.7 µM. Put shortly:
as §1

Another assay concerns TAB165. The assay is described as above. Conditions: P. falciparum in erythrocytes, SYBR Green DNA, 72 h; series mostly up to 28.7 µM. Put shortly: as §1
The subject of the next assay is PC26. The description is as above. Conditions: P. falciparum in erythrocytes, SYBR Green DNA, 72 h; series mostly up to 28.7 µM. Put shortly: as §1
In a further assay the test system is SC27B. The description is as above. As to conditions: P. falciparum in erythrocytes, SYBR Green DNA, 72 h; series mostly up to 28.7 µM. The method, boiled down: as §1
For another assay, the system named is TAB113. The description is as above. Conditions: P. falciparum in erythrocytes, SYBR Green DNA, 72 h; series mostly up to 28.7 µM. Put shortly:
as §1
Further: nearly all actives have a fitted effect of over 60% in size.
Potency means the concentration at half of the fitted maximal effect.

With `N=C(N)c1ccc2cc(OC(=O)c3ccc(N=C(N)N)cc3)ccc2c1`, the Potency in the assay on W2 was 6.75 µM (active). Further, the max response was -0.158% (inactive) and -1.28% (inactive) in the assay with CRL-7250; -23.8% (inactive) and 0.182% (inactive) with HEK293; -5.52% (inactive) and -24.6% (inactive) in the assay with HaCat.
Consider `O=C(OC1C[C@H]2CC[C@@H](C1)[N+]21CCCC1)C(O)(c1ccccc1)c1ccccc1` (some centres not stated), for which the Potency result with PC49 was “inactive”. The Potency in the assay with TAB109 was 3.55 µM (active); in the assay on TAB165, 3.98 µM (active); in the assay with W2, 1.69 µM (active). Moreover, the max response is 4.02% (inactive) with CRL-7250, 3.35% (inactive) with HEK293 and 1.67% (inactive) in the assay on HaCat.
For `O=C(O)c1cccc(-c2noc(-c3ccccc3F)n2)c1`, the Potency result with PC26, in the assay on PC49, with SC27B, with TAB109, with TAB113 and in the assay with TAB165 was “inactive” in each case. In addition, in the assay on W2, the Potency entry is “inactive”. The result in the assay with CRL-7250 and with HaCat was inactive. Besides, in the assay with HaCat, the max response was -27.5% (inactive) and -24.9% (inactive).
As to `Cc1cc(C2CCCCC2)n(O)c(=O)c1`, in the assay on PC49, the Potency result was “inactive”. Besides, the Potency with TAB165 was 3.16 µM (active); in the assay with W2, 3.61 µM (active); in the assay on CRL-7250, 3.35 µM (active) and 2.96 µM (active); with HEK293, 5.9 µM (active); in the assay on HaCat it was 23.7 µM (active) and 20.9 µM (active).
As to `CCC(C)(Oc1ccc(C2(c3ccc(OC(C)(CC)C(=O)O)cc3)CCCCC2)cc1)C(=O)O` (configuration not stated), the Potency result in the assay with PC26, with PC49, in the assay with SC27B, with TAB113, in the assay on TAB165 and with W2 was “inactive” throughout. The max response is -2.28% (inactive) and 2.61% (inactive) in the assay on CRL-7250; -7.29% (inactive) and -0.679% (inactive) in the assay with HEK293. Moreover, the result in the assay with HaCat was inactive.
Consider `Cc1cc(Cl)ccc1OCCCC(=O)NO`, for which the values for the max response in the assay on CRL-7250 and with HaCat were -2.51% (inactive) and 3.7% (inactive), respectively.
Turning to `Cc1cccc(C#Cc2ccccc2)n1`, the max response with HaCat is -25.8% (inactive).
As for `Cc1cccc(C)c1OCC(=O)N[C@@H](Cc1ccccc1)[C@@H](O)C[C@H](Cc1ccccc1)NC(=O)[C@H](C(C)C)N1CCCNC1=O`, the Potency is 1.9 µM (active) with PC26; 2 µM (active) in the assay on PC49; 1.12 µM (active) in the assay on SC27B; 2.82 µM (active) in the assay on TAB109; 1.78 µM (active) in the assay on TAB113; 1 µM (active) with TAB165. Besides, the Potency in the assay on W2 is 1.69 µM (active).
Turning to `O=C1CCc2ccc(OCCCCN3CCN(c4cccc(Cl)c4Cl)CC3)cc2N1`, the Potency result in the assay with PC26 and with PC49 was “inactive” in each case. For the same compound, the Potency is 9.53 µM (active) in the assay on W2 and 16.8 µM (active) in the assay with HEK293. Besides, the call in the assay on HaCat was inactive.
In the case of `CN(C)CCc1c[nH]c2ccc(Cn3cncn3)cc12`, the Potency result with PC26, in the assay with PC49, in the assay with SC27B, in the assay on TAB113 and in the assay on TAB165 was “inactive” throughout. Moreover, the Potency is 1.32 µM (active) with CRL-7250 and 0.743 µM (active) in the assay on HEK293.
As to `O=C1c2ccccc2-c2n[nH]c3cccc1c23`, the Potency result in the assay with PC49, with SC27B, in the assay with TAB109, with TAB113 and in the assay on TAB165 was “inactive” throughout.
`CC(C)c1nc(CN(C)C(=O)N[C@H](C(=O)N[C@@H](Cc2ccccc2)C[C@H](O)[C@H](Cc2ccccc2)NC(=O)OCc2cncs2)C(C)C)cs1`: the max response in the assay on CRL-7250 is -16.9% (inactive) and 0.649% (inactive) and -2.4% (inactive). Further, in the assay with HaCat, the max response was -41.4% (inactive) and 3.85% (inactive); the call was inactive.
For the compound `C=C(c1ccc(C(=O)O)cc1)c1cc2c(cc1C)C(C)(C)CCC2(C)C`, the Potency entry in the assay on PC26, in the assay with PC49, in the assay with SC27B, in the assay with TAB109, with TAB113 and in the assay on TAB165 was “inactive” throughout.
`Cc1ccc(NC(=O)c2ccc(CN3CCN(C)CC3)cc2)cc1Nc1nccc(-c2cccnc2)n1`: the Potency in the assay with PC26 is 15.1 µM (active); with TAB109 it was 10 µM (active); in the assay on TAB113, 12.6 µM (active); in the assay with TAB165 it was 11.2 µM (active); with W2 it was 6.01 µM (active); with HEK293 it was 18.7 µM (active) and 21.1 µM (active) and 11.6 µM (active). In addition, the max response in the assay with CRL-7250 is -2.19% (inactive). The outcome in the assay on HaCat was inactive.
Turning to `C=CCc1cc(OC)c(O)c(C(=O)NCCO)c1`, the Potency entry in the assay on PC26, in the assay on PC49, in the assay on SC27B, in the assay on TAB109, in the assay with TAB113 and with TAB165 was “inactive” each time. Besides, in the assay on W2, the Potency result was “inactive”. The max response in the assay on HEK293 was -0.342% (inactive); with HaCat, -2.64% (inactive). Moreover, the compound was called inactive with HaCat.
In the case of `Cc1nc(Nc2ncc(C(=O)Nc3c(C)cccc3Cl)s2)cc(N2CCN(CCO)CC2)n1`, the Potency result in the assay with TAB109 and in the assay with TAB113 was “inactive” throughout. The Potency with TAB165 was 12.6 µM (active); with CRL-7250 it was 83.3 nM (active) and 66.8 nM (active) and 259 nM (active); in the assay with HEK293, 23.7 µM (active); with HaCat, 944 nM (active).
Consider `O=C(O)c1cc(=O)c2c(OCC(O)COc3cccc4oc(C(=O)O)cc(=O)c34)cccc2o1`, for which the Potency result with PC26, in the assay with PC49, with SC27B, in the assay with TAB109, with TAB113 and in the assay on TAB165 was “inactive” in each case. In the assay with W2, the Potency result is “inactive”.
In the case of `NC(=NCc1ccccc1)NC(=O)c1nc(Cl)c(N)nc1N`, in the assay with HEK293, the max response was -5.25% (inactive). The outcome with HaCat was “inactive; activator”.
Take `CCCc1cc(=O)[nH]c(=S)[nH]1`: the Potency entry in the assay on PC26, in the assay on PC49, in the assay on SC27B, in the assay on TAB109, in the assay on TAB113 and in the assay with TAB165 was “inactive” each time. The Potency result with W2 is “inactive”. The max response in the assay with CRL-7250 is 1.74% (inactive) and -1.3% (inactive); in the assay on HEK293 it was 2.66% (inactive).
In the case of `Nc1nc(N)c(N=O)c(OCC2CCCCC2)n1`, the Potency in the assay with CRL-7250 is 14.8 µM (active). Also, the max response with HaCat is -17.6% (inactive).
For the compound `CN1CCC(=C2c3ccccc3CCc3sccc32)CC1`, the Potency was 8.91 µM (active) in the assay with PC49; 4.47 µM (active) with TAB165; 1.51 µM (active) in the assay on W2; 26.4 µM (active) and 10.6 µM (active) in the assay on HEK293. In the assay with CRL-7250, the max response is -8.84% (inactive) and -2.17% (inactive). For the same compound, in the assay on HaCat, the result was inactive.
On to `CN(C)C(=O)[C@H](O)[C@H](Cc1ccccc1)NC(=O)c1cc2cc(Cl)ccc2[nH]1`, for which, in the assay with CRL-7250, the call was inactive. Also, in the assay on HaCat, the max response is -6.71% (inactive) and the compound was called inactive.
With `CCc1nc(N)nc(N)c1-c1ccc(Cl)cc1`, the Potency result with PC49, in the assay with SC27B, with TAB109 and in the assay with TAB113 was “inactive” each time. The Potency was 0.178 µM (active) with TAB165; 6.68 µM (active) and 18.7 µM (active) in the assay on HEK293. Further, the values for the max response with CRL-7250 and in the assay with HaCat were -18.3% (inactive) and 3.72% (inactive), respectively.
Turning to `NNc1nncc2ccccc12`, in the assay on PC49, the Potency entry is “inactive”. Also, the Potency in the assay with W2 is 3.22 µM (active).
`CCCCCCCCOc1ccccc1C(=O)Nc1ccc(C(=O)OCC[N+](C)(CC)CC)cc1`: the Potency in the assay on TAB109 is 7.94 µM (active); in the assay on TAB113, 10 µM (active); in the assay with TAB165, 6.31 µM (active); in the assay on W2 it was 6.75 µM (active). For the same compound, the max response in the assay with CRL-7250 was -18.9% (inactive) and -13.2% (inactive); with HaCat, -9.66% (inactive).
`C[C@H](Cc1ccc(O)c(O)c1)[C@@H](C)Cc1ccc(O)c(O)c1`: the outcome with HaCat was inactive.
With `O=Nc1c(-c2c(O)[nH]c3cc(Br)ccc23)[nH]c2ccccc12`, the Potency in the assay on HEK293 is 14.8 µM (active); in the assay with HaCat, 11800 nM (active).
For `Cc1cc(O)c2c(c1)C(=O)c1cc(O)cc(O)c1C2=O`, in the assay on CRL-7250, the call was inactive. Moreover, in the assay on HaCat, the max response was -5.49% (inactive).
Regarding `CCCCN(CCCC)CCC(O)c1cc2c(Cl)cc(Cl)cc2c2cc(C(F)(F)F)ccc12` (configuration not stated), the Potency was 0.0102 µM (active) in the assay with PC26; 0.0126 µM (active) in the assay on SC27B; 0.0071 µM (active) in the assay with TAB109; 0.0079 µM (active) in the assay with TAB113; 0.0079 µM (active) in the assay on TAB165.
Turning to `O=C(O)c1cn(-c2ccc(F)cc2)c2cc(N3CCNCC3)c(F)cc2c1=O`, the Potency result in the assay on PC26, in the assay on PC49, with SC27B and in the assay with TAB113 was “inactive” each time. For the same compound, in the assay with W2, the Potency was 10.7 µM (active). Besides, the max response was 3.53% (inactive) and 1.39% (inactive) in the assay on CRL-7250; -4.73% (inactive) in the assay with HEK293; -14.9% (inactive) in the assay on HaCat.
For the compound `Nc1ccn([C@@H]2O[C@H](CO)[C@@H](O)C2O)c(=O)n1` (some centres not stated), the Potency result with PC49, with SC27B, in the assay with TAB109, with TAB113 and with TAB165 was “inactive” throughout. Also, the compound was called inactive in the assay on CRL-7250, in the assay with HEK293 and with HaCat.
